PubChem BioAssay (NCI)
Where “and” joins values, the source holds several entries; their conditions need not be identical. Equal entries are not always repeated. This is part of a sample that, as a whole, favours compounds with a hit. Of some 83,000 tested, about 20% had one in any assay.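 Note: values are percent growth. 100 is the growth of untreated cells, values between 100 and 0 indicate rising inhibition; between -100 and 0 indicates cell death.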 Calls of active or inactive are those of the source. Rule for the calls: active = growth percent below 10; inactive = the rest.

What follows are compounds tested on MCF7 breast (assay: NCI-60 one-dose screen, 48 h (100 = growth as untreated, 0 = no growth, -100 = all killed)). Settings: 10 µM unless noted.

SMILES	growth
CC1(C)CC2(C)OC(=N)C1(C#N)C2(C#N)C#N (centres undefined)	-56.8% [100 µM] (active) and -71.8% [100 µM] (active)
CCCCOC(=O)C1CC[C@H]2[C@@H]3CCc4cc(OC(=O)c5cccc6c(=O)c7ccccc7[nH]c56)ccc4[C@H]3CC[C@]12C (some centres undefined)	-86.3% [50 µM] (active) and -100% [50 µM] (active)
CCC1CC(C)C(O)/C=C/C=C/CC(C)OC(=O)CC(O)C(OC)C1OC1OC(C)CC(O)(C(C)=O)C1O (centres undefined)	32% [100 µM] (inactive) and 5.08% [100 µM] (active)
N#C/C(=C\c1ccccc1)C(=O)Nc1nnc(-c2ccccc2)o1	33.4% [100 µM] (inactive) and 3.23% [100 µM] (active)
Cc1c2c(c(O)c3c(O)cccc13)C(=O)C1(O)C(O)=C(C(=O)NCNc3ccc(C(N)=O)cn3)C(=O)C(N(C)C)C1C2 (centres undefined)	-81.9% [100 µM] (active) and -89.4% [100 µM] (active)
Cc1ccnc2[nH]c(-c3ccc(F)cc3)cc(=O)c12	22.1% [100 µM] (inactive) and 5.04% [100 µM] (active)
CC(=O)c1cc2c(s1)C(=O)c1scc(C(C)=O)c1C2=O	-68.6% [100 µM] (active) and -79.8% [100 µM] (active)
NC1=NN(c2ccccc2)C2(c3ccncc3C(=O)O)C1C(N)=NN2c1ccccc1 (centres undefined)	69.3% [100 µM] (inactive) and 90.4% [100 µM] (inactive)
CCCC(=O)Oc1c2ccsc2c(OC(=O)CCC)c2ccsc12	-72.6% [100 µM] (active) and -100% [100 µM] (active)
Cc1cc2c3c(nc4ccccc42)C(=O)c2cccnc2-c3n1	-74.8% [100 µM] (active) and -100% [100 µM] (active)
NNC1=N/C(=C\c2ccco2)C(Cl)=N1	16.5% [100 µM] (inactive) and -15.6% [100 µM] (active)
COc1c2c(c(OC)c3c1c(=O)c1ccccc1n3C)OCO2	9.09% [100 µM] (active)
O=C(CCc1ccccc1)On1c(-c2ccccc2)nc2ccccc2c1=S	-34.4% [100 µM] (active) and -60.1% [100 µM] (active)
O=[N+]([O-])c1cccc(-c2ncnc(-c3cccc([N+](=O)[O-])c3)n2)c1	55.1% [100 µM] (inactive) and 68.9% [100 µM] (inactive)
COc1cc(Nc2ccc3c(c2)CCC3)nc(OC)n1	22.3% [100 µM] (inactive) and -82.6% [100 µM] (active)
CCCn1c2c(c3ccccc3c1=O)C(=O)c1ccccc1-2	51.4% [100 µM] (inactive) and 17.4% [100 µM] (inactive)
Nc1cc2c3c(cccc3c1)C(=O)N(c1ccc(OCCN3CCCC3)cc1)C2=O	-78.2% [100 µM] (active) and -100% [100 µM] (active)
O=c1cc(-c2ccc(O)cc2)oc2cc(O[C@@H]3O[C@H](CO)[C@@H](O)[C@H](O)[C@H]3O)cc(O)c12	38.3% [100 µM] (inactive) and 0.613% [100 µM] (active)
COC(=O)C(=O)C(C(=O)C(=O)Nc1ccccc1C(=O)OC)c1nc2ccc(C(=O)c3ccccc3)cc2[nH]c1=O (centres undefined)	58.7% [100 µM] (inactive) and 7.77% [100 µM] (active)
O=C1NC(=S)NC1C(Cc1ccccc1)c1ccco1 (centres undefined)	19% [100 µM] (inactive) and 3.76% [100 µM] (active)
Nc1nc(Nc2cc(F)c(Cl)c(F)c2)cc(=O)[nH]1	65.9% [100 µM] (inactive) and -23.3% [100 µM] (active)
O=C1N(c2ccccc2)N=C2c3ccncc3C3=NN(c4ccccc4)C(=O)C123 (centres undefined)	28.9% [100 µM] (inactive) and -33.6% [100 µM] (active)
CC(C)=CCC/C(C)=C/CC/C(C)=C/CC/C(C)=C/C=C/C=C(\C)CC/C=C(\C)CC/C=C(\C)CCC=C(C)C	74.5% [100 µM] (inactive) and 28.2% [100 µM] (inactive)
CC#CC#C/C=C1/C=CC2(CCCCO2)O1 (centres undefined)	53.8% [100 µM] (inactive) and 0.753% [100 µM] (active)
